ERK EGF block = blocks ERK signaling stimulated by EGF. HEK293-V1b, EGF-stimulated phospho-ERK AlphaScreen. Potency, µM (top dose mostly 11.5 µM), hits mostly inhibitors. 130,000 compounds, 0.41% hits; note: nearly all actives have a fitted effect of over 55% in size
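Stably V1b-transfected HEK293 cells; 30 min compound, then EGF 25 nM final for 5 min at 37C; 10 min lysis; phospho-ERK by AlphaScreen after 5 hr beads at room temperature.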
NPSR antag = neuropeptide S receptor (human) antagonism, cAMP; 220,000 compounds, 1% hits; Q6W5P4; AID 1461; CHO-NPSR cells, cAMP TR-FRET, antagonist mode; Potency, µM (series often up to 38.3 µM), usual class: inhibitors; note: nearly all actives have a fitted effect of over 50% in size
cRaf kinase inh = ERK pathway inhibitors follow-up: human c-Raf kinase inhibition. 70 tested, under 10 active. c-Raf kinase inhibition, homogeneous biochemical assay. activity change, negative = inhibition, % at 76.9 µM. shares compounds with ERK EGF block
MEK inh = MEK1 (human) kinase inhibition; shares compounds with ERK EGF block; homogeneous MEK kinase activity assay, ERK pathway; Potency, µM (highest dose often 76.9 µM), hits mostly inhibitors; 70 tested, under 10 active
Target sequence (Q02750 whole entry, looked up): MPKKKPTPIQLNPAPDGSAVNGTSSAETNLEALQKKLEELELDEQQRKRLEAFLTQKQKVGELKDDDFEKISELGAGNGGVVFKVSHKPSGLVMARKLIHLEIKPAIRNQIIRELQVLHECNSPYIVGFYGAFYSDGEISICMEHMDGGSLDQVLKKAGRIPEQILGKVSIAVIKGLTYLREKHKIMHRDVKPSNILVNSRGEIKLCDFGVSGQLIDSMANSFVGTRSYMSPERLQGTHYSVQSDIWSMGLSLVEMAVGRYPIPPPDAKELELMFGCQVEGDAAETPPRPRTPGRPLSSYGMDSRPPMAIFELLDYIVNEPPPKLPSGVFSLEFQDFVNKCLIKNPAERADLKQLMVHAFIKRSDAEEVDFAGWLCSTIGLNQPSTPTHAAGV
Of the large screens only hits and unclear results are named; the others gave an inactive call (follow-up assays come after a bar, where shown). The entries come from a sample that favours hits as a whole. Calls come from the whole dose curve; as a rule, active = well fitted curve in the direction sought with a large enough effect; inconclusive = small, poorly fitted or top-dose-only effect, or another doubt; inactive = no such curve, though single readings can be large; an effect the other way counts as inactive or inconclusive.

CCCN1C[C@H](C)N([C@H](c2ccc(C(=O)N(CC)CC)cc2)c2cccc(OC)c2)C[C@H]1C	none (no result: NPSR antag)
CC(C)n1cnc2c(C(=O)N[C@H]3CN4CCC3CC4)cc(Cl)cc21	none (no result: NPSR antag)
N#Cc1cccc(NC(=O)N2CC3(CCN(C(=O)Oc4ccccc4)CC3)C2)c1	none (no result: NPSR antag)
Cc1nc2c(=O)n(C)c(=O)nc-2n(C)n1	NPSR antag inconclusive | cRaf kinase inh inconclusive | MEK inh inconclusive
Cn1nc(-c2ccccc2)nc2c(=O)n(C)c(=O)nc1-2	none (no result: ERK EGF block, NPSR antag) | cRaf kinase inh inconclusive | MEK inh 0.71µM
COC(=O)C12CC3=CCC4C(=O)N(c5ccccc5)C(=O)C4C3Cc3ccccc3[C@@H]1CNC2=O (stereo partly drawn)	none (no result: NPSR antag)
